Screens as filed in PubChem.
In the library only some 1.2% were active in any assay of this set; here they are far more common.
IL1B NFkB inh: inhibitors of IL-1B driven NFkB p65 nuclear import, primary screen, imaging, HUVEC, IL-1B stimulus, high-content imaging; HUVEC IL-1B NFkB p65 nuclear translocation imaging; inhibition, % at 2 µM; 0.43% of 94,000 active; AID 796, 2007;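 active means inhibition above about 30% together with a positive call from visual inspection of the well image, limit read from the data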;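 further: nuclear over cytoplasmic p65 intensity ratio measured by imaging; 0% = IL-1B stimulated DMSO wells and 100% = unstimulated DMSO wells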
NFkB transloc pot: enhancers of NFkB p65 translocation in HUVEC – imaging, IL-1B stimulus, high-content imaging, primary screen; HUVEC IL-1B NFkB p65 nuclear translocation imaging; activation, % at 2 µM; 0.3% of 94,000 active;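 active means activation above 40%, about the mean plus 3 SD, also judged a hit on visual image review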;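 further: percent activation is computed from the nuclear over cytoplasmic p65 intensity ratio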
HUVEC tox IL1B: cytotoxicity in IL-1B stimulated HUVEC, primary screen, cytotoxicity control for IL-1B NFkB translocation project, imaging, Hoechst nuclear count, IL-1B stimulus | 0.41% of 94,000 active | HUVEC cell count loss | cell count reduction, % at 2 µM | AID 845, 2007;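 active means cell count reduction more than 3 SD above the screen-wide mean, cut at about 70% in these data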;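 further: normalized per plate to untreated control cells as the no-loss baseline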
sEH activator: soluble epoxide hydrolase activators, primary screen, biochemical, human sEH; 0.04% of 91,000 active; Bifunctional epoxide hydrolase 2 (Homo sapiens), P34913; activation, % at 2 µM; purified human sEH enzymatic activity, activator screen; in the data active means activation above about 37%
Target sequence (P34913 whole entry, looked up): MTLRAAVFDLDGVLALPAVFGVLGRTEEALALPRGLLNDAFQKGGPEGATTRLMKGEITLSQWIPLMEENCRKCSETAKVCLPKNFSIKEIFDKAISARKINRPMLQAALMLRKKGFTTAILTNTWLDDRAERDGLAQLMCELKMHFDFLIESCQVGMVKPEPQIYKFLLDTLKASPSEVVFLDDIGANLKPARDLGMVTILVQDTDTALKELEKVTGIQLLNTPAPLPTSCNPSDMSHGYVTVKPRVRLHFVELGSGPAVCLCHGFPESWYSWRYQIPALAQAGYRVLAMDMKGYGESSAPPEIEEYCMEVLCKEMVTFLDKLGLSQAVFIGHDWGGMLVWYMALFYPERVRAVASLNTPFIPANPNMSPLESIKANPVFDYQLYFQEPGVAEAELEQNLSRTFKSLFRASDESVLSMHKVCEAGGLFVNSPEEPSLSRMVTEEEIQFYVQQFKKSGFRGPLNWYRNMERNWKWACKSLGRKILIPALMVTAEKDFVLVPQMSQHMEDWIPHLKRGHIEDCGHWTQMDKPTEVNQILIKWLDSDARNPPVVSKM
sEH inhibitor: soluble epoxide hydrolase inhibitors, primary screen, biochemical, human sEH; Bifunctional epoxide hydrolase 2 (Homo sapiens), P34913; recombinant human sEH enzymatic activity assay; inhibition, % at 2 µM; 0.34% of 91,000 active; in the data active means inhibition above about 80%
An asterisk follows results filed as active; / = not tested or not shown.

SMILES	IL1B NFkB inh	NFkB transloc pot	HUVEC tox IL1B	sEH activator	sEH inhibitor
Cc1onc(-c2ccccc2Cl)c1C(=O)Nc1cccc(-c2cn3cccnc3n2)c1	94.2*	-94.2	85.0*	11.1	-12.9
CC(C)NCCOCCOc1ccccc1F	-16.2	16.2	10.8	0.1	0.8
O=C(O)Cn1cc(C(=O)C2CC2)c2ccccc21	-18.9	18.9	82.5*	15.6	-16.4
COC(=O)C1=C(C(=O)OC)C2(OC1c1ccccc1C)C(=O)c1ccccc1C2=O (stereo not drawn)	13.5	-13.5	37.4	1.5	3.6
O=C(CCCOc1ccc(Cl)cc1Cl)N/N=C\C1CCCCC1	-5.2	5.2	6.9	-98.5	98.6*
COc1ccc(OCC(=O)N/N=C2\CCc3ccccc32)cc1	53.1*	-53.1	3.0	-46.1	45.6
CC(Sc1nc2ccccc2s1)C(=O)Nc1nnc(C(C)C)s1 (stereo not drawn)	-22.6	22.6	0.0	37.3*	-38.7
c1ccc(-c2csc(Nc3ccc4c(c3)OCCO4)n2)cc1	44.1*	-44.1	-111.8	16.6	-18.8
C=CCn1c(SCC(=O)Nc2ncc(Cc3cc(C(F)(F)F)ccc3Cl)s2)nnc1-c1ccncc1	-24.3	24.2	-23.7	9.0	-10.4
CCCCOP(=O)(OCCCC)C1(NS(=O)(=O)c2ccccc2)C=CC(=O)c2ccccc21 (stereo not drawn)	-8.9	8.9	3.1	-5.9	3.2
COc1ccccc1N1CCN(C(c2ccccc2)c2nnnn2CCc2ccccc2)CC1 (stereo not drawn)	-12.1	12.1	-38.2	-6.7	11.8
Cc1cccc(N(C(=O)c2csnn2)C(C(=O)NC(C)(C)C)c2ccncc2)c1 (stereo not drawn)	-6.0	-2.6	-4.1	5.6	-3.5
Cc1c(Cl)cccc1N1C(=O)C2ON(c3ccccc3)C(c3cccnc3)C2C1=O (stereo not drawn)	0.4	-0.4	-4.2	2.9	-3.7
Cc1cc(C)n2nc(SCC(=O)N/N=C/c3cccc(Br)c3)nc2n1	-136.5	136.5*	-31.0	-19.9	21.4
COc1ccc(C(=O)N(Cc2ccccc2)Cc2cc3cc4c(cc3[nH]c2=O)OCCO4)cc1	71.8*	-71.8	-23.7	3.2	-4.4
CSc1ccc(-c2nnn(Cc3ccc(Br)cc3)n2)cc1	-58.4	58.4*	13.0	-4.7	7.4
CC(C)N(CCc1ccncc1)C(=O)Nc1ccc(Cl)c(Cl)c1	-43.1	43.1*	6.8	-19.5	18.5
COc1cccc(NS(=O)(=O)c2ccc3[nH]cc(C(=O)NCCC(C)C)c(=O)c3c2)c1	19.1	-19.1	90.9*	2.6	-5.4
COC(=O)C1=C(C)N(C)C(=O)NC1c1cc(Cl)c(O)c(OC)c1 (stereo not drawn)	-10.2	10.2	3.5	-2.1	-0.8
Cc1cc2nc(-c3ccc(SCC(=O)N4CCOCC4)nc3)[nH]c2cc1C	-16.0	16.0	-43.0	-61.6	60.8
CCN1CCN(C(=O)C2CCN(C(=O)c3cc4sccc4n3CC)CC2)CC1	1.4	-1.4	14.5	14.0	-15.1
O=C(NCCOC(=O)c1ccncc1)c1ccccc1	3.2	-3.2	-39.7	-9.6	9.7
CCC(C)n1c(SCC(=O)NC(=O)Nc2ccc3c(c2)OCCO3)nc2ccccc2c1=O (stereo not drawn)	5.6	-5.6	24.9	12.2	-12.6
Clc1ccc(OCc2nn3c(-c4ccncc4)nnc3s2)cc1	-45.5	45.5*	-18.5	4.0	-5.5
COC(=O)c1ccc(S(=O)(=O)N2C3CCC2CC(NC(=O)C2CC2)C3)cc1 (stereo not drawn)	22.7	-22.7	84.5*	-5.8	5.6
SMILES	IL1B NFkB inh	NFkB transloc pot	HUVEC tox IL1B	sEH activator	sEH inhibitor
CCn1c(SCc2ccc(C)cc2)nnc1-c1cnccn1	-63.3	63.3*	-1.2	-5.4	4.2
COc1ccc(Br)cc1C(=O)Nc1cccc(NC(=O)c2ccco2)c1	10.6	-10.6	-1.3	-12.7	13.2
COC(=O)c1ccccc1Sc1c(/C=N/OC(=O)c2ccccc2)c(C(F)(F)F)nn1C	44.5*	-44.5	30.4	11.1	-9.5
CC(=O)Nc1ccccc1NS(=O)(=O)c1ccc(Cl)cc1	30.2*	-30.2	15.1	9.3	-10.8
COc1ccc(/C=N\NC(=O)C2=NNC(=O)C2C)cc1 (stereo not drawn)	0.0	0.0	9.8	2.1	-5.0
CCOC(=O)N1CCC(c2cc(=O)n3[nH]cc(C(=O)OC)c3n2)CC1	-19.1	19.1	-5.5	0.6	-1.5
O=C(Nc1ccc2c(c1)oc1ccccc12)N1CCOCC1	17.0	-17.0	71.1*	-10.7	10.3
CCC(=O)N1CCN(c2ccc(Cl)cc2NC(=O)Cc2ccc(Cl)cc2)CC1	-7.7	7.7	16.0	18.2	-14.6
Cc1ccc(NC(=O)NC2CCN(S(=O)(=O)c3ccc(F)cc3)CC2)cc1	-3.8	3.8	-11.0	-83.9	84.8*
Brc1ccccc1-c1nnc2sc(Cc3ccccc3)nn12	-59.1	59.1*	-20.2	-2.0	-0.5
CCCOc1ccc(OCCSc2ncccn2)cc1	-43.8	43.8*	-34.2	-3.3	1.2
N#Cc1ccc(OCC(=O)NCCc2ccccn2)cc1	-29.2	29.2	-4.8	0.3	2.0
Cc1ccc2nc(/C(C#N)=C\c3ccc(N4CCOCC4)o3)[nH]c2c1	-15.6	15.6	-11.0	-30.6	30.6
CCCCCCCCOC(=O)C1=C(C)Nc2nnnn2C1c1cccs1 (stereo not drawn)	-9.1	9.1	8.2	26.6	-27.2
CCCCS(=O)(=O)/C=C\C1C2C=CC(C2)C1S(=O)(=O)CCCC (stereo not drawn)	-3.5	3.5	5.0	15.7	-17.7
Cc1ccc(C(=O)O/N=C/c2c(C(F)(F)F)nn(C)c2Sc2ccc(Cl)cc2)cc1	-19.5	19.5	12.0	0.6	2.4
O=C(CCn1c(=O)c2ccccc2n(CC(=O)NC2CCCC2)c1=O)NCCc1ccc(Cl)cc1	11.1	-11.1	0.9	-6.6	8.7
COC(=O)c1ccc(CSc2nnc3ccccn23)o1	-152.0	152.0*	-2.8	-4.8	4.3
CC1CCCCC1NC(=O)COC(=O)c1ccc(S(=O)(=O)NCc2ccco2)cc1 (stereo not drawn)	-14.6	14.6	-4.7	-78.5	78.7
COc1cccc(-c2csc(N3CCN(C(=O)NC45CC6CC(CC(C6)C4)C5)CC3)n2)c1	-9.7	9.7	-26.5	-81.0	81.9*
O=C(Cn1c(=O)n(CCCCC(=O)NC2CCCC2)c(=O)c2ccccc21)NCCC1=CCCCC1	40.5*	-40.5	2.7	-4.5	7.3
Cc1cc2nc(-c3ccc(SCC(=O)N4CCN(C(=O)c5ccco5)CC4)nc3)[nH]c2cc1C	-23.9	23.9	15.5	-80.7	81.1*
Cc1c(/C(O)=C2/C(=O)C(=O)N(CCN3CCOCC3)C2c2cccnc2)cnn1-c1ccccc1 (stereo not drawn)	-59.6	59.6*	2.3	-6.1	7.9
O=C(NC1CCCCC1)NC1CC2CCC(C1)N2Cc1nnnn1Cc1ccc2c(c1)OCO2 (stereo not drawn)	3.8	-3.8	1.6	-94.6	94.7*
COC(=O)C1=C(C)N(C)C(=O)NC1c1ccccc1 (stereo not drawn)	-47.0	47.0*	-4.1	-7.0	6.8
CCOC(=O)C1CCCN(Cc2c(Cl)cccc2Cl)C1 (stereo not drawn)	/	/	/	9.3	-10.1
